Experimental data taken from the supplement of paper PMC6555819.

Legend:
Assay in all cases: PBM binding z-score (relative to random genomic background probes); higher = stronger binding; sequences stand for … in GC…GCGATTGACAGCGTAGAATGAAGG
[1] = tested on: RARb homodimer (NR concentration 270 nM)
In short: (§1)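 Scanned fluorescence from custom Agilent 4×180K protein-binding microarrays was regression-normalized. Binding z-scores use random background probes as reference. Ligand-free nuclear receptor dimers were incubated on the arrays for 1 h and detected with antibodies against each partner (one per run).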

[2] = tested on: RARg:RXRa (NR concentration 270 nM, RXRa partner concentration 90 nM)
In short: as §1

[3] = tested on: RARg homodimer (NR concentration 270 nM)
In short: as §1

[4] = tested on: RXRa DBDmut IVT, anti-RXR (DBD mutation: RXRa K156A/R161A, NR concentration 90 nM)
In short: as §1

[5] = tested on: RXRa homodimer (NR concentration 180 nM)
In short: as §1

[6] = tested on: THRa:RXRa (NR concentration 90 nM, RXRa partner concentration 90 nM)
In short: as §1

[7] = tested on: THRa homodimer (NR concentration 90 nM)
In short: as §1

[8] = tested on: VDR homodimer (NR concentration 270 nM)
In short: as §1

| Sequence | PBM binding z-score [1] | PBM binding z-score [2] | PBM binding z-score [3] | PBM binding z-score [4] | PBM binding z-score [5] | PBM binding z-score [6] | PBM binding z-score [7] | PBM binding z-score [8] |
| --- | --- | --- | --- | --- | --- | --- | --- | --- |
| ATCGATAGGTCGAAGGTGAGTATACCCACCCGAA | 0.922 | 2.06 | 1.56 | -0.262 | 2.36 | 0.837 | -0.266 | -0.3 |
| CCTAGTGGGCCAAAAAGGTCATTGATGCCGATAA | 4.28 | 4.7 | 4.5 | 0.794 | 4.79 | 2.71 | 0.434 | 2.66 |
| GATACAGGGTCAAGGCCAGAGTCCGCGTATTGAT | 3.62 | 5.35 | 4.89 | 1.91 | 5.5 | 3.52 | 1.37 | 1.73 |
| CGTCCAAGGTCAAAGGTTAGTGAAGAGATGACGG | 4.34 | 7.04 | 6.48 | 3.99 | 8.4 | 4.33 | 2.53 | 3.02 |
| CGTCCAAGATCAAAGGTCAGTGAAGAGATGACGG | 4.44 | 4.65 | 4.54 | 0.609 | 5.07 | 2.59 | 0.239 | 1.07 |
| CCGACTAGGGCATAAGGTTACCATAAGCCAGCCC | 1.76 | 2.19 | 1.34 | -0.152 | 1.35 | 2.17 | 1.08 | -0.17 |
| CTCGAAATGTCGGTTGAGGTGAGTATACGGATAA | 0.344 | 0.0589 | 0.341 | 0.0185 | 0.114 | 3.31 | 1.36 | 0.263 |
| TCGAGTAGGTTAGGGTCATTCAGAATGGCGTCGA | 3.05 | 3.8 | 2.8 | 2.11 | 4.66 | 3.83 | 2.62 | 3.97 |
| AGTCAAAGTTCATCTAGGCAACGTAAGATATGCT | 3.91 | 5.49 | 6.04 | 4.78 | 4.97 | 2.22 | -0.142 | 4.64 |
| CGTCCAAGGTCAGGGAGGTCAGTGAATGCCGAGT | 5.45 | 6.54 | 7.67 | 2.48 | 6.37 | 4.58 | 3.43 | 5.37 |
| AGAATGAGGTTATGAAGATCAGGGAATTGCGGTC | 1.07 | 1.45 | 1.06 | 1.05 | 2.45 | 2.35 | 0.96 | 0.716 |
| CTCGAAAGGTCGGTTGAGGTAAGTATACGGATAA | 1.72 | 2.37 | 2.35 | 0.522 | 1.83 | 4.54 | 0.648 | 0.257 |
| TAGCCTAGGTCAGAGCGGGCCAGTATACGCTATA | 1.85 | 2.55 | 3.13 | -0.459 | 1.18 | 2.85 | -0.121 | -0.402 |
| CATACAGGGTCACCTAGGCCAGAGTAGGGACGGC | 3.71 | 5.53 | 5.52 | 2.15 | 6.27 | 3.65 | 1.57 | 2.32 |
| GCTAGTTGGTCAGTAAGAGGTCACACACCGGTCG | 4.7 | 4.94 | 3.87 | 0.674 | 4.5 | 3.58 | 2.63 | 3.38 |
| CCTATTTGTTGACCATAAGGGCAACCGAAGCTCG | 2.18 | 0.901 | 1.09 | 0.849 | 0.768 | 1.78 | 1.89 | 0.782 |
| CGAACCAGGTCAAGGACAGTGAATCTCCGCACGC | 3.09 | 3.99 | 4.33 | 2.23 | 3.47 | 3.82 | 2.79 | 1.05 |
| CCTACTGGGCCATCAGGTCATGGATATCAACGTT | 2.95 | 2.25 | 2.22 | -0.124 | 1.66 | 3.47 | 3.47 | 0.959 |
| TCATATCGGTAAAGGTGAAAGTCGAACGATATGA | 1.32 | 1.5 | 1.16 | 0.447 | 1.95 | 1.19 | -0.551 | -0.566 |
| CGAACTAGGTCAGGGACAGTGAATCTCCGCACGC | 2.17 | 2.92 | 3.51 | 0.647 | 1.47 | 2.23 | 1.07 | -0.0543 |
| CATACAGGGTCAGCTAGGCTAGAGTAGGGACGGC | 3.04 | 4.09 | 4.3 | 1.33 | 3.94 | 2.84 | 1.02 | 1.04 |
| GGAACGAGGGAAAAGTTGATAGCATCTGTCGACG | -0.745 | -0.112 | 0.0748 | -0.319 | -0.0103 | -0.553 | -1.15 | -0.433 |
| AGCTCTAGGTAACAAGTTCAGTGAAAGAGAGGAC | 1.92 | 1.12 | 1.23 | 0.916 | 0.551 | 1.49 | 0.681 | 2.64 |
| TCTAGTTGGTCACGGAGGTCACACAAGACGGGTA | 4.03 | 4.88 | 4.81 | 1.22 | 4.67 | 3.75 | 2.37 | 3.03 |
| TCTTGTAGATGAGCAGGTTAAGAAAGCTGGCCAA | -0.681 | -0.327 | -0.525 | -0.188 | 0.00792 | -0.277 | -0.72 | -0.433 |
| GCATATAGGTAATACAAGGTGAAATTCCGATTGT | 0.44 | 0.518 | 0.637 | 0.228 | 0.614 | 4.06 | 0.848 | 0.0965 |
| CAAACTAGGTCAAGAGGTCAAAGTCCGCTTCCCG | 5.9 | 8.2 | 8.13 | 2.89 | 8.25 | 4.44 | 2.61 | 4.47 |
| ATCTCTAGGTAAAAAGTTCAGTGAAAGAGAGGAC | 2.67 | 2.69 | 2.46 | 0.695 | 1.04 | 1.22 | 0.595 | 1.56 |
